The source of these data is ChEMBL document CHEMBL5606460, “ASAP - DENV-2 NS2B-NS3 protease fluorescence single point” (2024).

The test concerns the target Genome polyprotein (dengue virus type 2) (UniProt P29990).
The mark [1] stands for this setting: Thailand/16681/1984, Concentration 25.0 uM, Number of replicates 1.0.

The campaign covered roughly 2,000 compounds. About 110 (5.5%) showed an effect of 50% or more. For the sample, strong results were picked, then their nearest neighbours and some compounds at random.

One may read the inhibition as the change of the read-out against control, counted positive when it falls. With `Cc1cc(CO)c2cccc(C[C@H](NC(=O)[C@@H](N)c3ccsc3)C(=O)O)c2n1`, the inhibition by setting is: (Thailand/16681/1984, Concentration 49.95 uM, Number of replicates 2.0, Standard deviation 1.7977802295531586 %) 8.31%; (Thailand/16681/1984, Concentration 99.9 uM, Number of replicates 2.0, Standard deviation 1.1856845832025373 %) 20.1%.

As for `Cc1cc(CO)c2cccc(Cc3ccccc3NC(=O)c3ccno3)c2n1`, the inhibition is, setting by setting: (Thailand/16681/1984, Concentration 49.95 uM, Number of replicates 2.0, Standard deviation 3.752588616330447 %) 3.29%; (Thailand/16681/1984, Concentration 99.9 uM, Number of replicates 2.0, Standard deviation 1.45880155634974 %) 6.29%.

On to `Cc1cccc(C)c1OC[C@H](C)NC(=O)C1CCN(c2ccc(C=O)cc2)CC1`, for which, under setting [1], the inhibition stood at 6.86%.

As for `CNC(=O)c1cc(Cl)ccc1N(C)S(=O)(=O)c1ccc(Oc2ccccc2Cl)cc1`, the inhibition runs as follows: (Thailand/16681/1984, Concentration 49.5 uM, Number of replicates 2.0, Standard deviation 1.1912141654334696 %) -2.39%; (Thailand/16681/1984, Concentration 99.01 uM, Number of replicates 2.0, Standard deviation 1.3706697565683075 %) -0.121%; (Thailand/16681/1984, Concentration 198.0 uM, Number of replicates 2.0, Standard deviation 0.031456216092408736 %) 3.32%.

Take `CCCN(C)C(=O)c1cc(Cl)ccc1NS(=O)(=O)c1ccc(Oc2ccccc2Cl)cc1`: the inhibition runs as follows: (Thailand/16681/1984, Concentration 49.5 uM, Number of replicates 2.0, Standard deviation 0.9470295707961462 %) 75.9%; (Thailand/16681/1984, Concentration 99.01 uM, Number of replicates 2.0, Standard deviation 0.4835625940830703 %) 88.8%; (Thailand/16681/1984, Concentration 198.0 uM, Number of replicates 2.0, Standard deviation 0.2692812727579233 %) 93.4%.

As for `CN(CCS(N)(=O)=O)C(=O)c1cc(Cl)ccc1NS(=O)(=O)c1ccc(Oc2ccccc2Cl)cc1`, the inhibition came to 8.12% (Thailand/16681/1984, Concentration 49.5 uM, Number of replicates 2.0, Standard deviation 3.051075775612508 %); 55.8% (Thailand/16681/1984, Concentration 99.01 uM, Number of replicates 2.0, Standard deviation 2.2523140974306535 %); 97.7% (Thailand/16681/1984, Concentration 198.0 uM, Number of replicates 2.0, Standard deviation 0.05978513602530914 %).

For `CN(c1ccc(Cl)cc1C(N)=O)S(=O)(=O)c1ccc(Oc2ccccc2Cl)cc1`, the inhibition was 1.15% (Thailand/16681/1984, Concentration 49.5 uM, Number of replicates 2.0, Standard deviation 0.11551161483271621 %); 3.78% (Thailand/16681/1984, Concentration 99.01 uM, Number of replicates 2.0, Standard deviation 0.4161514072882 %); 5.59% (Thailand/16681/1984, Concentration 198.0 uM, Number of replicates 2.0, Standard deviation 1.5666270190069185 %).

On to `COCCCN(Cc1ccccc1)C(=O)C1CCN(c2ccc(C=O)cc2)CC1`, for which, under setting [1], the inhibition came out at 16.7%.

For the compound `O=Cc1ccc(N2CCC(C(=O)Nc3cccc(OC(F)(F)F)c3)CC2)cc1`, the inhibition under setting [1] amounted to 12.8%.

On to `O=Cc1ccc(N2CCC(C(=O)N3CCN(c4ncc(C(F)(F)F)cc4Cl)CC3)CC2)cc1`, for which the inhibition under setting [1] is -1.15%.

Regarding `CSCC(=O)Nc1ccc(Cl)c2cccnc12`, the inhibition by setting is: (Thailand/16681/1984, Concentration 49.95 uM, Number of replicates 2.0, Standard deviation 4.284996583998793 %) -8.76%; (Thailand/16681/1984, Concentration 99.9 uM, Number of replicates 2.0, Standard deviation 5.022059659232943 %) -8.17%.

Take `Cc1c(C(=O)NCc2ccc(Cl)cc2OCCO)ccc(O)c1NC(=O)c1ccncc1F`: the inhibition is -3.14% (Thailand/16681/1984, Concentration 49.5 uM, Number of replicates 2.0, Standard deviation 1.9465984757153059 %); -2.65% (Thailand/16681/1984, Concentration 99.01 uM, Number of replicates 2.0, Standard deviation 1.7394020396248402 %); 0.351% (Thailand/16681/1984, Concentration 198.0 uM, Number of replicates 2.0, Standard deviation 1.2400320592735166 %).

`O=Cc1ccc(N2CCC(C(=O)Nc3ncc(Br)cc3O)CC2)cc1`: the inhibition under setting [1] came out at 52.8%.

On to `O=Cc1ccc(N2CCC(C(=O)Nc3cccc4ccc(O)cc34)CC2)cc1`, for which the inhibition under setting [1] came to 35.2%.

For `O=Cc1ccc(N2CCC(C(=O)Nc3cccc(C(F)(F)F)n3)CC2)cc1`, the inhibition under setting [1] was 13.5%.

Consider `O=Cc1ccc(N2CCC(C(=O)Nc3cccc(Br)n3)CC2)cc1`, for which the inhibition under setting [1] is 92.6%.

Regarding `O=Cc1ccc(N2CCC(C(=O)Nc3ncc(F)cc3Br)CC2)cc1`, the inhibition under setting [1] is 10.9%.

In the case of `Cc1ccc2cccc(NC(=O)C3CCN(c4ccc(C=O)cc4)CC3)c2n1`, the inhibition under setting [1] was 50.9%.

Take `Cc1c(Br)cccc1NC(=O)C1CCN(c2ccc(C=O)cc2)CC1`: under setting [1], the inhibition worked out at 13%.

Regarding `O=Cc1ccc(N2CCC(C(=O)Nc3ccc(Br)cc3O)CC2)cc1`, the inhibition under setting [1] worked out at 31.4%.

`Cc1nc(NC(=O)C2CCN(c3ccc(C=O)cc3)CC2)ccc1Br`: the inhibition under setting [1] turned out to be 12.1%.

For the compound `COC(=O)c1cccc(C(=O)Nc2ccncc2C)c1`, the inhibition was -4.08% (Thailand/16681/1984, Concentration 49.5 uM, Number of replicates 2.0, Standard deviation 0.22567664905073445 %); -3.74% (Thailand/16681/1984, Concentration 99.01 uM, Number of replicates 2.0, Standard deviation 0.2045809712592737 %); -2.98% (Thailand/16681/1984, Concentration 198.0 uM, Number of replicates 2.0, Standard deviation 1.3054913833669988 %).

Turning to `C[C@@H](c1ccccc1)N(CC1CC1)C(=O)C1CCN(c2ccc(C=O)cc2)CC1`, the inhibition under setting [1] was determined as 13.8%.

Turning to `O=C(c1csc([C@H]2CCCNC2)n1)N1CC[C@H](c2cccnc2)C1`, the inhibition is -0.499% (Thailand/16681/1984, Concentration 49.5 uM, Number of replicates 2.0, Standard deviation 1.7251582592894925 %); 1.01% (Thailand/16681/1984, Concentration 99.01 uM, Number of replicates 2.0, Standard deviation 2.248532513594862 %); 2.41% (Thailand/16681/1984, Concentration 198.0 uM, Number of replicates 2.0, Standard deviation 1.6393165928155962 %).

`NS(=O)(=O)c1cccc(CN2CC[C@H](c3c[nH]c4ccccc34)C2)c1`: the inhibition was -1.78% (Thailand/16681/1984, Concentration 49.5 uM, Number of replicates 2.0, Standard deviation 1.1633260593891446 %); 0.04% (Thailand/16681/1984, Concentration 99.01 uM, Number of replicates 2.0, Standard deviation 1.588607527736017 %); 2.15% (Thailand/16681/1984, Concentration 198.0 uM, Number of replicates 2.0, Standard deviation 1.7864683947344713 %).
